# Compounds with a hit are over-represented: about 6% of the library has one in this group of screens.
# VDR inh: vitamin D3 receptor (human) inhibition; P11473; VDR-SRC2-3 peptide fluorescence polarization, 2 h; Potency, µM, without a hit: max response, negative = inhibition, usual class: inhibitors; 400,000 tested, 0.93% active; AID 504847
# Target sequence (P11473 whole entry, looked up): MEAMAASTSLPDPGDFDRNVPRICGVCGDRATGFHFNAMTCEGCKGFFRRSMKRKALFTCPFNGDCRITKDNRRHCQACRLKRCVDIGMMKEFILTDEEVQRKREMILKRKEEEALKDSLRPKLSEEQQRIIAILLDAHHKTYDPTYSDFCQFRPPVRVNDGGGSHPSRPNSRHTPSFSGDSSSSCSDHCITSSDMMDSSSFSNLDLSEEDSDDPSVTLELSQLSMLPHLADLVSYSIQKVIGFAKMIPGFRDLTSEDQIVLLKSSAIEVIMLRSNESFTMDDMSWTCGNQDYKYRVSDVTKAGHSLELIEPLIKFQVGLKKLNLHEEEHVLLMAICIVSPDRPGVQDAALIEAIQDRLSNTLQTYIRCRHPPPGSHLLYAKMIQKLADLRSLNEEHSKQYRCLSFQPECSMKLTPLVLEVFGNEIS
#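 Fluorescence polarization assay measuring small-molecule disruption of VDR binding to the coregulator peptide SRC2-3. Compounds were pin-transferred (23 nl) into the reagent mix and incubated 2 h at room temperature before reading.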
# PLK1 PBD block: PLK1 (human) polo-box domain binding inhibition. Plk1 PBD binding of FITC phosphopeptide, fluorescence polarization. Potency, µM, for inactives: max response, negative = inhibition, most hits filed as inhibitors. 360,000 tested, 2.8% active. P53350; also: series mostly up to about 57 µM; nearly all actives have a fitted effect of over 65% in size
# Tau fluor cs: counter-screen for tau fibril formation inhibitors | tau K18 P301L Alexa594 fluorescence, heparin fibrillization | Potency, µM (highest dose often 57.7 µM), without a hit: at the top dose activity change, negative = decrease | 280,000 tested, 0.93% active | AID 1463; also: nearly all actives have a fitted effect of over 55% in size
#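 Human tau K18 P301L (15 uM unlabeled, 0.24 uM Alexa 594-labeled) in 100 mM sodium acetate pH 7 with 20 uM heparin, 6 hr at 37 C. ThT 30 uM added, 1 hr ambient; Alexa 594 FP and total fluorescence read at 555/632 nm.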
# Tau fibril ThT: blocks human tau fibril formation measured by thioflavin T; P10636; recombinant tau K18 P301L, heparin-induced fibrillization, ThT fluorescence; Potency, µM (series often up to 57.4 µM), for the others: top-dose activity, negative = inhibition, hits mostly inhibitors; 270,000 tested, 2.1% active; also: nearly all actives have a fitted effect of over 55% in size
# Target sequence (P10636 561-689 P618L limits assumed): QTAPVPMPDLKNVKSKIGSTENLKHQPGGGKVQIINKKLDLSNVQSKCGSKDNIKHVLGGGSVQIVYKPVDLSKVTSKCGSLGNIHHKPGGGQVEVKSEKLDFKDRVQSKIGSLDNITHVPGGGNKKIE
#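 ThT emission at 510 nm, taken 1 hr after adding 30 uM dye, quantifies aggregates formed when 20 uM heparin acts on human tau K18 P301L for 6 hr at 37 C.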
# Sfp inh: blocks B. subtilis Sfp PPTase activity; Biochemical Sfp PPTase activity, qHTS; Potency, µM, without a hit: largest response in the series, negative = inhibition, actives largely listed as inhibitors; 310,000 tested, 3.5% active;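 also: the enzyme is Sfp with the accession as filed and its product quenches rhodamine fluorescence; 0% = enzyme reaction without inhibitor and -100% = no enzyme wells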
#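 Step 1, compound plus 15 nM Sfp-PPTase, 15 min, room temperature. Step 2, add rhodamine-CoA (5 uM) and BHQ-2-YbbR (12.5 uM). Step 3, read 525/598 nm fluorescence at 0 and 30 min.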
# Tau fibril FP: blocks human tau fibril formation measured by polarization; P10636; K18 P301L tau heparin fibrillization, Alexa594 FP, 6 h; Potency, µM (series often up to 57.7 µM), for inactives: at the top dose activity, negative = inhibition, hits mostly inhibitors; 280,000 tested, 0.39% active; AID 1468; also: nearly all actives have a fitted effect of over 55% in size
#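 K18 P301L tau (15 uM unlabeled/0.24 uM Alexa 594-labeled, final) + compound + heparin 20 uM final; 100 mM NaOAc pH 7; 6 hr 37 C; ThT 30 uM final added, 1 hr RT; FP ex 555/em 632 nm.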
# An asterisk follows results filed as active; ? = inconclusive; / = no result shown; [ ] = another dose, or the depositor's remark. Calls follow the shape of the dose curve; as a rule, active = well fitted curve in the direction sought with a large enough effect; inconclusive = small, poorly fitted or top-dose-only effect, or another doubt; inactive = no such curve, though single readings can be large; an effect the other way counts as inactive or inconclusive. Unless noted, % is scaled to controls: 0 for no effect and ±100 for the full control effect; potency is read from the fitted curve at half-maximal effect.
SMILES,VDR inh,PLK1 PBD block,Tau fluor cs,Tau fibril ThT,Sfp inh,Tau fibril FP
O=C1CNc2ccc(C(=O)N3CCN(c4ccccn4)CC3)cc2N1,-28%,24µM*,/,/,12%,/
Nc1n[nH]c(N)c1N=Nc1ccccc1F,12%,-2%,/,/,2%,/
CCOC(=O)c1ccc(NC(=O)Cn2c(-c3nonc3N)nc3ccccc32)cc1,?,21µM*,-13%,10%,-10%,-9%
O=C(CSc1ccc(-c2ccccc2)nn1)N1CCN(c2ccccc2)CC1,-2%,-4%,-10%,-11%,79µM*,0%
CCOC(=O)C1=C(O)/C(=C/c2ccc(CNC(=O)C(=O)Nc3ccc(C)cc3)o2)N=C1C,14%,-11%,-23%,?,40µM*,2%
Cc1nn(-c2ccccc2)c2sc(C(=O)Nc3ccc(Br)cc3)cc12,-20%,/,?,?,/,?
CCN1C(=O)/C(=C2\SC(=S)N(NC(=O)c3ccccc3O)C2=O)c2ccccc21,12%,-29%,20µM*[quencher],20µM*,-21%,?
Cc1sc2nc3ccc(NCc4ccco4)nn3c(=O)c2c1C,4%,-19%,-8%,?,32µM*,-8%
Cc1cc(OC(=O)c2ccccc2Br)cc(=O)n1C,-7%,21µM*,-16%,?,-6%,5%
CN1CCN(CC(=O)Nc2ccc(S(=O)(=O)N(C)C)cc2)CC1,-12%,1%,/,/,56µM*,/
CC(Oc1ccc(C#N)cc1)C(=O)NC1CCCC1 (stereo not given),0%,3%,/,/,/,/
Cc1c(C(=O)N(C)Cc2ccccc2)oc2ccc(S(=O)(=O)N3CCCC3)cc12,12%,-10%,-5%,?,-4%,3%
Nc1ccc(C(=O)N/N=C/c2cn(Cc3cccc(F)c3)c3ccccc23)cc1,-7%,3%,/,/,-5%,/
O=C(O)c1ccc(N2C(=O)/C(=C/c3ccc(-c4ccc([N+](=O)[O-])cc4)o3)C=C2c2ccccc2)cc1,?,12µM*,?,4.5µM*,50µM*,?
S=C(c1ccc(-c2cccc(Cl)c2)o1)N1CCCCC1,4%,?,-24%,?,-43%,-6%
CC1OC(OC2C(CO)OC(OC3C(CO)OC(O)C(O)C3O)C(O)C2O)C(O)C(O)C1NC1C=C(CO)C(O)C(O)C1O (stereo not given),-5%,/,11%,12%,4%,3%
Fc1ccc(-c2csc(N3CCSCC3)n2)cc1,-9%,-2%,-16%,-10%,-4%,-3%
C[C@](Cc1ccc(O)c(O)c1)(NN)C(=O)O,3%,/,/,/,/,/
CCOC(=O)C1CCCN(c2c(NCCCN(CC)c3cccc(C)c3)c(=O)c2=O)C1 (stereo not given),-14%,24µM*,-24%,-21%,3%,-5%
O=C(Cc1ccccc1)c1ccc(O)cc1O,-15%,-8%,/,/,/,/
CNS(=O)(=O)c1cn(CC(=O)N2CCN(c3ccccc3F)CC2)cc1S(=O)(=O)NC,-4%,/,9%,16%,/,0%
O=[N+]([O-])c1cc2c(cc1Br)-c1ccccc1C2,/,7%,/,/,/,/
O=S(=O)(Nc1nc2ccccc2nc1-[n+]1cccc(N=C([O-])c2ccc(Cl)cc2)c1)c1ccccc1,10%,1%,?,16µM*,4%,-6%
CCOc1cc(C2Nc3ccccc3C(=O)N2Cc2ccco2)ccc1OCc1ccccc1Cl (stereo not given),-27%,/,/,/,/,/
Cc1c(N=O)c(-c2ccccc2)n(O)[n+]1[O-],/,-16%,/,/,/,/
SMILES,VDR inh,PLK1 PBD block,Tau fluor cs,Tau fibril ThT,Sfp inh,Tau fibril FP
CCOC(=O)c1ccc(NC(=O)CCc2c(C)nc3cc(-c4ccc(OC)cc4OC)nn3c2C)cc1,-8%,/,-26%,-16%,/,-12%
CC(C)[C@H](NC(=O)C1CC(=O)N(c2ccc(F)cc2)C1)C(=O)N1CCCCC1 (stereo not given in full),?,3.4µM*,/,/,7%,/
COc1cccc(-c2nc(CS(=O)(=O)CC(=O)Nc3c(C)cc(C)cc3C)c(C)o2)c1,-4%,/,13%,-1%,/,-6%
CC(C)(C)c1ccc(C(=O)Nc2cccc([N+](=O)[O-])c2)cc1,2%,-2%,7.9µM*[quencher],?,0%,?
Oc1ccc(CNc2ccccc2F)c2cccnc12,?,3.4µM*,-19%,?,1%,6%
CC1=CC2=NC(=O)C(c3ccccc3)C(=O)N2C=C1 (stereo not given),10%,4%,/,/,/,/
COc1ccc2cc1Oc1cc3c(cc1OC)CC[N+](C)(C)C3Cc1ccc(cc1)Oc1c(OC)c(OC)cc3c1C(C2)[N+](C)(C)CC3 (stereo not given),-1%,/,/,/,-5%,/
Cc1ccc(-c2onc3ccc(C=O)cc23)cc1,23%,?,?,25µM*,-24%,?
CC1CCC(N2CCN(C(=O)c3ccccc3F)CC2)CC1 (stereo not given),9%,-3%,/,/,-13%,/
Cc1noc(C)c1CSc1nc2ccccc2nc1NS(=O)(=O)c1ccc(Cl)cc1,-7%,6µM*,-9%,?,5%,7%
COc1ccc(C(C)C)cc1S(=O)(=O)NCCc1c(C)[nH]c2ccc(C)cc12,5%,/,10µM*[quencher],?,/,?
O=C(CSc1nc2ccccc2s1)Nc1ccc2c(c1)oc1ccccc12,2%,-12%,11%,12%,-1%,5%
Cc1ccc(S(=O)(=O)N2CCN(C(=O)C3CCN(c4ncnc5sc(C)c(C)c45)CC3)CC2)c(C)c1,-1%,-9%,/,/,/,/
Cc1cnc(-c2nc3ccccc3n2C(C(=O)NC(C)(C)C)c2ccncc2)cn1 (stereo not given),/,-6%,/,/,/,/
CCOC(=O)COc1ccc(C)cc1C(=O)c1ccn2nc(-c3ccc(Cl)cc3)cc2n1,4%,/,-17%,?,/,-2%
Cc1ccc2[nH]c(=O)c(C(c3nnnn3CC3CCCO3)N3CCOCC3)cc2c1 (stereo not given),-3%,-17%,2%,-2%,-9%,0%
Cc1ccc(S(=O)(=O)N2CCCC2C(=O)OCc2ccccc2)cc1 (stereo not given),-2%,-7%,-5%,-5%,7%,0%
O=C(Nc1nc(N2C(=O)c3ccccc3C2=O)n(-c2ccccc2)n1)c1ccccc1,-2%,-9%,-1%,-8%,0.89µM*,-1%
CC(=O)Nc1ccc(-n2cc(-c3ccccc3)[nH]c2=S)cc1,-11%,-16%,-13%,-17%,40µM*,0%
CCOC(=O)C(=O)Nc1nccs1,4%,-5%,2%,-3%,-1%,5%
COc1cc(/C=N/N=C(N)N)ccc1OCc1ccccc1Cl,-1%,-5%,?,-8%,25µM*,-13%
COC(=O)c1ccc(NC(=O)N2CCN(Cc3cc(=O)n4nc(-c5ccc(C)cc5)sc4n3)CC2)cc1,5%,/,-2%,-15%,/,0%
